Data: article PMC10812921, “Transcriptional Coactivator BOB1 (OBF1, OCA-B) Modulates the Specificity of DNA Recognition by the POU-Domain Factors OCT1 and OCT2 in a Monomeric Configuration”

Columns and labels:
[1] = target: POU1 (OCT1 POU domain) (human, UniProt P14859 260-458); assay: EMSA-SELEX-seq; no BOB1; 20 mM Tris-HCl pH 7.6, 140 mM NaCl, 10% glycerol, 0.5 mM EDTA, 0.05% Triton X-100, 0.1 mg/mL BSA, 0.1 mg/mL poly(dI-dC), 5 mM DTT, room temperature, 20 min; high values mean tight binding; details: protein: recombinant; dsDNA, one strand shown
How it was run: (§1)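 After expression in E. coli BL21, tagged POU-domain proteins were purified under denaturing conditions and then renatured. Each binding reaction held 30 ng protein and 300 ng of a PCR-amplified double-stranded random 35-nt library in 20 μL Tris–HCl pH 7.6 binding buffer, with or without 28 ng coactivator protein, for 20 min at RT. Bands holding complexes were cut from native 6% PAGE, eluted and PCR-amplified across four rounds, and the output was Illumina-sequenced. The value given for binding preference is the share, in percent, of sequenced 8-mers fitting a motif pattern.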

[2] = target: T1, POU2 (OCT2 POU domain) (human, UniProt P09086 175-386); assay: as above; details: protein: recombinant; dsDNA, one strand shown
T1 sequence: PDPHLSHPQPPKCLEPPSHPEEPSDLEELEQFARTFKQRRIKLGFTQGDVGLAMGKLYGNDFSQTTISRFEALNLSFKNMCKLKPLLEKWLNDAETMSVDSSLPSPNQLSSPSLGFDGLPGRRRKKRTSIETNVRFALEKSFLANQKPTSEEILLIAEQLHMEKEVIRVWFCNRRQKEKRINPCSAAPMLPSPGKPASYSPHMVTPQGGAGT
How it was run: as §1

[3] = target: POU1 (OCT1 POU domain);BOB1 (OBF1, OCA-B) (human;human, UniProt P14859;Q16633 260-458;1-256, |); assay: EMSA-SELEX-seq; with BOB1 (ternary complex band); 20 mM Tris-HCl pH 7.6, 140 mM NaCl, 10% glycerol, 0.5 mM EDTA, 0.05% Triton X-100, 0.1 mg/mL BSA, 0.1 mg/mL poly(dI-dC), 5 mM DTT, room temperature, 20 min; high values mean tight binding; details: protein: recombinant;recombinant; copies: 1;1; dsDNA, one strand shown
How it was run: as §1

[4] = target: T2, POU2 (OCT2 POU domain);BOB1 (OBF1, OCA-B) (human;human, UniProt P09086;Q16633 175-386;1-256, |); assay: as above; details: protein: recombinant;recombinant; copies: 1;1; dsDNA, one strand shown
T2 sequence 1: T1 sequence
T2 sequence 2: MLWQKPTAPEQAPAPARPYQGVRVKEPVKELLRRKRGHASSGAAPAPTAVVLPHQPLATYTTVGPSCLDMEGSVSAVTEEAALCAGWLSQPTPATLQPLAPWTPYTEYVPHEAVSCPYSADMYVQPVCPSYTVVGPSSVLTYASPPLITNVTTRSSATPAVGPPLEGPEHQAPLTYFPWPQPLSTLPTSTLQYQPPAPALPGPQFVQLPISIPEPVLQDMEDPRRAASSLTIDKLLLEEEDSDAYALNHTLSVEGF
How it was run: as §1

Sequence of POU1 (OCT1 POU domain) (P14859 260-458): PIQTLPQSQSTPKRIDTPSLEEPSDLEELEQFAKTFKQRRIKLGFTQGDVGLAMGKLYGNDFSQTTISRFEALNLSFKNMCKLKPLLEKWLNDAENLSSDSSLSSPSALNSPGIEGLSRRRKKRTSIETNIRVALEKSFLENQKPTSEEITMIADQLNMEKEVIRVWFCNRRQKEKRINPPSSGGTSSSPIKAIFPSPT

Row | Sequence | binding signal [1] | binding signal [2] | binding signal [3] | binding signal [4]
1 | AATTGAAA | 0.113 % of ANNNNAAN 8-mers | 0.131 % of ANNNNAAN 8-mers | 0.114 % of ANNNNAAN 8-mers | 0.0817 % of ANNNNAAN 8-mers
2 | AAAGCAAC | 0.0256 % of ANNNNAAN 8-mers | 0.0259 % of ANNNNAAN 8-mers | 0.0281 % of ANNNNAAN 8-mers | 0.0272 % of ANNNNAAN 8-mers
3 | ACTTTAAG | 0.0336 % of ANNNNAAN 8-mers | 0.0299 % of ANNNNAAN 8-mers | 0.0332 % of ANNNNAAN 8-mers | 0.0322 % of ANNNNAAN 8-mers
4 | ACAATAAA | 0.0481 % of ANNNNAAN 8-mers | 0.0495 % of ANNNNAAN 8-mers | 0.0453 % of ANNNNAAN 8-mers | 0.0396 % of ANNNNAAN 8-mers
5 | AGTTTAAT | 0.129 % of ANNNNAAN 8-mers | 0.156 % of ANNNNAAN 8-mers | 0.0882 % of ANNNNAAN 8-mers | 0.111 % of ANNNNAAN 8-mers
6 | ACTAGAAC | 0.016 % of ANNNNAAN 8-mers | 0.0207 % of ANNNNAAN 8-mers | 0.0144 % of ANNNNAAN 8-mers | 0.0149 % of ANNNNAAN 8-mers
7 | AATAGAAT | 0.113 % of ANNNNAAN 8-mers | 0.136 % of ANNNNAAN 8-mers | 0.0921 % of ANNNNAAN 8-mers | 0.121 % of ANNNNAAN 8-mers
8 | ACGACAAC | 0.0126 % of ANNNNAAN 8-mers | 0.0132 % of ANNNNAAN 8-mers | 0.0133 % of ANNNNAAN 8-mers | 0.0149 % of ANNNNAAN 8-mers
9 | AGTGGAAA | 0.0542 % of ANNNNAAN 8-mers | 0.0512 % of ANNNNAAN 8-mers | 0.0718 % of ANNNNAAN 8-mers | 0.052 % of ANNNNAAN 8-mers
10 | AACATAAG | 0.0694 % of ANNNNAAN 8-mers | 0.0731 % of ANNNNAAN 8-mers | 0.041 % of ANNNNAAN 8-mers | 0.0396 % of ANNNNAAN 8-mers
11 | ACCAGAAG | 0.0137 % of ANNNNAAN 8-mers | 0.0167 % of ANNNNAAN 8-mers | 0.018 % of ANNNNAAN 8-mers | 0.0215 % of ANNNNAAN 8-mers
12 | AACCCAAA | 0.0233 % of ANNNNAAN 8-mers | 0.0173 % of ANNNNAAN 8-mers | 0.0277 % of ANNNNAAN 8-mers | 0.0206 % of ANNNNAAN 8-mers
13 | AAAATAAG | 0.13 % of ANNNNAAN 8-mers | 0.125 % of ANNNNAAN 8-mers | 0.148 % of ANNNNAAN 8-mers | 0.114 % of ANNNNAAN 8-mers
14 | ATGCGAAT | 0.124 % of ANNNNAAN 8-mers | 0.165 % of ANNNNAAN 8-mers | 0.0901 % of ANNNNAAN 8-mers | 0.128 % of ANNNNAAN 8-mers
15 | AGGATAAG | 0.0496 % of ANNNNAAN 8-mers | 0.0558 % of ANNNNAAN 8-mers | 0.0523 % of ANNNNAAN 8-mers | 0.0479 % of ANNNNAAN 8-mers
16 | ATGACAAG | 0.0404 % of ANNNNAAN 8-mers | 0.0351 % of ANNNNAAN 8-mers | 0.0336 % of ANNNNAAN 8-mers | 0.0289 % of ANNNNAAN 8-mers
17 | ATAACAAT | 0.0622 % of ANNNNAAN 8-mers | 0.088 % of ANNNNAAN 8-mers | 0.0496 % of ANNNNAAN 8-mers | 0.0735 % of ANNNNAAN 8-mers
18 | ATGCTAAG | 0.149 % of ANNNNAAN 8-mers | 0.156 % of ANNNNAAN 8-mers | 0.0777 % of ANNNNAAN 8-mers | 0.0726 % of ANNNNAAN 8-mers
19 | ATCAGAAG | 0.0271 % of ANNNNAAN 8-mers | 0.0363 % of ANNNNAAN 8-mers | 0.0359 % of ANNNNAAN 8-mers | 0.033 % of ANNNNAAN 8-mers
20 | AACTTAAA | 0.0526 % of ANNNNAAN 8-mers | 0.0501 % of ANNNNAAN 8-mers | 0.046 % of ANNNNAAN 8-mers | 0.038 % of ANNNNAAN 8-mers
21 | ACATGAAT | 0.151 % of ANNNNAAN 8-mers | 0.179 % of ANNNNAAN 8-mers | 0.0773 % of ANNNNAAN 8-mers | 0.0925 % of ANNNNAAN 8-mers
22 | ATTCAAAC | 0.153 % of ANNNNAAN 8-mers | 0.15 % of ANNNNAAN 8-mers | 0.199 % of ANNNNAAN 8-mers | 0.125 % of ANNNNAAN 8-mers
23 | AAAACAAC | 0.0362 % of ANNNNAAN 8-mers | 0.0345 % of ANNNNAAN 8-mers | 0.0609 % of ANNNNAAN 8-mers | 0.0462 % of ANNNNAAN 8-mers
24 | ATAGTAAC | 0.0282 % of ANNNNAAN 8-mers | 0.0414 % of ANNNNAAN 8-mers | 0.023 % of ANNNNAAN 8-mers | 0.038 % of ANNNNAAN 8-mers
25 | ATAGTAAT | 0.116 % of ANNNNAAN 8-mers | 0.148 % of ANNNNAAN 8-mers | 0.0702 % of ANNNNAAN 8-mers | 0.0867 % of ANNNNAAN 8-mers
26 | ATTGAAAT | 0.257 % of ANNNNAAN 8-mers | 0.29 % of ANNNNAAN 8-mers | 0.189 % of ANNNNAAN 8-mers | 0.137 % of ANNNNAAN 8-mers
27 | AAGGCAAA | 0.222 % of ANNNNAAN 8-mers | 0.117 % of ANNNNAAN 8-mers | 0.443 % of ANNNNAAN 8-mers | 0.278 % of ANNNNAAN 8-mers
28 | ATCCAAAA | 0.0591 % of ANNNNAAN 8-mers | 0.0414 % of ANNNNAAN 8-mers | 0.0722 % of ANNNNAAN 8-mers | 0.0446 % of ANNNNAAN 8-mers
29 | AGAGTAAC | 0.0206 % of ANNNNAAN 8-mers | 0.0322 % of ANNNNAAN 8-mers | 0.0234 % of ANNNNAAN 8-mers | 0.0264 % of ANNNNAAN 8-mers
30 | ATCATAAC | 0.0324 % of ANNNNAAN 8-mers | 0.0374 % of ANNNNAAN 8-mers | 0.023 % of ANNNNAAN 8-mers | 0.0322 % of ANNNNAAN 8-mers
